About 2,100 (0.66%) of roughly 320,000 compounds were called active. Another 53% or so got no clear call; they are omitted. Calls follow the shape of the dose curve; as a rule, active = well fitted inhibition curve with a large enough effect in the signal ratio, with a control signal flat (not every such curve was filed as active); inconclusive = small, poorly fitted or top-dose-only effect, or effect the other way, or a change in a side signal; inactive = flat fitted curve, though single readings scatter; the % refers to the signal ratio. The list comes from a sample in which actives are over-represented; it also holds similar structures and randomly drawn compounds.
Potency is read from the fitted curve at half-maximal effect.

The assay in a line: qHTS Assay for Lipid Storage Modulators in Drosophila S3 Cells.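 As to cell number change: cells counted by Cell Tracker Red CMTPX staining in the red channel.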 As to lipid storage change, negative = inhibition: % is scaled to controls: 0 for no effect and ±100 for the full control effect. The conditions noted are these: BODIPY lipid droplet fluorescence, 18-24 h, cells fed with added oleic acid; cell number change: measured here: cell count max response; series mostly up to 46.1 µM; lipid storage change, negative = inhibition: at the top concentration. The method in brief:
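Drosophila S3 cells got compounds at several concentrations plus oleic acid (400 uM solution). Laser-scanning cytometry with 488 nm excitation read lipid droplets at 500-530 nm and cells at 575-640 nm. Percent activity was relative to 20 uM Triacsin C.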
In general terms: Quantitative high-throughput screening tests each substance at several concentrations.
For `CCOc1ccccc1NC(=O)CCNC(=O)c1ccco1`, the result was inactive and the cell number change came out at -5.71%.
Turning to `CC1(C)CC(CC(=O)O)CC(C)(C)N1`, the “lipid storage change, negative = inhibition” value was -1.16% (inactive) and the cell number change worked out at 0.961%.
With `CCOC(=O)c1cc(C)n(S(=O)(=O)c2ccc(C)cc2)c1C`, the “lipid storage change, negative = inhibition” value is -11.4% (inactive) and the cell number change stood at -10.7%.
As to `COc1ccc(S(=O)(=O)N(C)CC(=O)N2CCCC2)cc1`, the “lipid storage change, negative = inhibition” value is -3.08% (inactive) and the cell number change is -6.74%.
For the compound `CC1(C)C(C=C(Cl)Cl)C1C(=O)N(Cc1ccc(Cl)cc1)C1CCS(=O)(=O)C1` (configuration not stated), the Potency was 8.2 µM (active) and the cell number change is -12%.
On to `CCCCNC(=O)C1CCN(S(=O)(=O)c2c(C)noc2/C=C\c2ccc(OC)cc2)CC1`, for which the cell number change was 0.864% and the lipid storage change, negative = inhibition is -15.3% [at 9.22 µM] (inactive).
The corresponding values for `CCc1cccc(NC(=S)N(CCN(C)C)C(C)c2ccncc2)c1` (configuration not stated) are -2.18% and 15% (inactive).
On to `O=C(CN1C(=O)C2CC=CCC2C1=O)NC1=NCCS1` (configuration not stated), for which the outcome was inactive and the cell number change is 4.96%.
As for `O=C(CCN1CCCC1=O)NC1CCCc2c1cnn2-c1ccccc1F` (configuration not stated), the “lipid storage change, negative = inhibition” value was -1.27% (inactive) and the cell number change is 11%.
Turning to `O=C1CC(C(=O)Nc2ccc(C(=O)O)cc2)C(c2ccccc2)O1` (configuration not stated), the “lipid storage change, negative = inhibition” value was -2.1% (inactive) and the cell number change stood at -9.22%.
`COc1ccccc1-c1nc(S(=O)(=O)c2ccccc2)c(N2CCCCC2)o1`: the Potency is 4.11 µM (active) and the cell number change was -11.8%.
Regarding `CCOC(=O)C1CCN(C(=O)C(CCSC)NC(=O)COc2ccccc2)CC1` (configuration not stated), the “lipid storage change, negative = inhibition” value is -10.9% (inactive) and the cell number change is 22.1%.
The corresponding values for `O=C(O)CCCC(=O)N1CCOCCOCCOCCOCC1` are -7% (inactive) and 22.2%.
Take `O=C(OC(C(=O)Nc1ccc(Cl)cc1C(F)(F)F)c1ccccc1)C1=COCCO1` (configuration not stated): the “lipid storage change, negative = inhibition” value is 6% (inactive) and the cell number change turned out to be -1.65%.
As to `CN(C)c1ccc(C=NCCC2(O)CCOC(C)(C)C2)cc1` (configuration not stated), the “lipid storage change, negative = inhibition” value was 6.27% (inactive) and the cell number change is 2.42%.
`CC(Oc1ccc(C(=O)c2ccccc2)cc1)C(=O)N1CCOCC1` (configuration not stated): the call was inactive.
`O=c1oc(-c2cccc([N+](=O)[O-])c2)nc2ccccc12`: the “lipid storage change, negative = inhibition” value is 12% (inactive) and the cell number change stood at 0.88%.
`O=C(COC(=O)c1ccc(S(=O)(=O)N2CCOCC2)cc1)NCc1cccs1`: the “lipid storage change, negative = inhibition” value was -5.08% (inactive) and the cell number change came to -3.56%.
The corresponding values for `CC(C)CCNC(=O)c1cccc(Cl)c1` are 18.3% (inactive) and 19.2%.
On the same counts, the results for `CCCc1nc(SCC(=O)N2CCc3ccccc3C2)c2ccccc2n1` are -4.35% (inactive) and -13.9%.
Consider `CCc1cccc(NC(=O)c2ccc3c(=O)n4c(nc3c2)CCCCC4)c1`, for which the “lipid storage change, negative = inhibition” value is 5.18% (inactive) and the cell number change is -2.31%.
On the same counts, the results for `O=C(Cn1cc(S(=O)(=O)Cc2ccccc2F)c2ccccc21)N1CCOCC1` are -4.09% (inactive) and 9.64%.
For the compound `COc1cc(OC)cc(C(=O)OCC(=O)Nc2sccc2C(N)=O)c1`, the “lipid storage change, negative = inhibition” value was -18.4% (inactive) and the cell number change stood at 2.18%.
Take `COc1ccc(N2CC(C)Cn3c2nc2c3c(=O)n(CCN3CCOCC3)c(=O)n2C)cc1` (configuration not stated): the Potency is 2.06 µM (active) and the cell number change worked out at 5.05%.
Regarding `CCCCc1nnc(NC(=O)CSc2nc(O)c(-c3ccccc3)c(=O)[nH]2)s1`, the “lipid storage change, negative = inhibition” value was -3.64% (inactive) and the cell number change turned out to be -17.7%.
As for `O=C(Nc1ccc(C2CC2(Cl)Cl)cc1)c1cccc([N+](=O)[O-])c1` (configuration not stated), the Potency is 20.6 µM (active) and the cell number change is -18.3%.
Consider `COc1ccc(OCC(=O)N2CC3(C)CC2CC(C)(C)C3)cc1` (configuration not stated), for which the result was inactive.
Regarding `C=CCOc1ccc2ccccc2c1CNn1cn[nH]c1=S`, the outcome was inactive and the cell number change was 10.6%.
In the case of `CS(=O)(=O)c1ccccc1C(=O)Nc1cccc(-c2nc3ccccc3o2)c1`, the Potency was 13 µM (active) and the cell number change was -20.6%.
In the case of `CCOc1ccc2ccccc2c1/C=N/NC(=O)c1ccncc1`, the result was inactive and the cell number change was 6.87%.
With `CC(=O)Nc1ccc(S(=O)(=O)NNC(=O)C(=O)NNc2ccccn2)cc1`, the “lipid storage change, negative = inhibition” value was -15.1% (inactive) and the cell number change was -5.03%.
`O=C(c1ccc(N2CCN(C(=O)c3ccccc3)CC2)cc1)c1cccc(F)c1`: the Potency is 2.06 µM (active) and the cell number change was 0.901%.
In the case of `CNC(=O)C1CC(=O)N(c2ccc(F)c(Cl)c2)C1` (configuration not stated), the “lipid storage change, negative = inhibition” value was 13.9% (inactive) and the cell number change turned out to be 9.35%.
In the case of `COc1ccc(N2CCN(CC(=O)Nc3cc(C)on3)CC2)cc1`, the “lipid storage change, negative = inhibition” value is 7.12% (inactive) and the cell number change was found to be 7.54%.
The corresponding values for `Cc1cc(C)cc(NC(=O)Cc2ccc(-n3cccc3)cc2)c1` are 12.5% (inactive) and -7.37%.
On to `Cc1cccc2nc(CSc3nc4ccccc4[nH]3)cn12`, for which the “lipid storage change, negative = inhibition” value was -6.23% (inactive).
Take `O=C(c1ccco1)N1CCN(c2cc(=O)n(-c3ccc(Cl)cc3)c(=O)[nH]2)CC1`: the “lipid storage change, negative = inhibition” value is -21.2% (inactive).
For `COc1cccc(C(=O)N(Cc2nc(-c3cccc(C)c3)no2)C(C)C)c1OC`, the Potency is 18.4 µM (active) and the cell number change is -16.8%.
On to `OCCC1CN(Cc2cc3c(cc2Cl)OCO3)CCN1C1CCCCC1` (configuration not stated), for which the “lipid storage change, negative = inhibition” value is 18% (inactive) and the cell number change was found to be 2.14%.
As for `O=C(NCC1CCCCC1)c1ccccc1[N+](=O)[O-]`, the “lipid storage change, negative = inhibition” value is -19.7% (inactive) and the cell number change was 5.77%.
In the case of `Cc1c(NC(=O)Nc2ccc([N+](=O)[O-])cc2)c(=O)n(-c2ccccc2)n1C`, the “lipid storage change, negative = inhibition” value is -3.7% (inactive) and the cell number change stood at -0.0298%.
With `Cc1nc2sc3c(c2c(=O)o1)CCCC3`, the Potency is 29.1 µM (active) and the cell number change is 5.3%.
For the compound `O=C(Nc1ccc(F)cc1)c1cc(Cl)sc1Cl`, the “lipid storage change, negative = inhibition” value was 5.17% (inactive) and the cell number change was -1.56%.
The corresponding values for `COc1cccc(CNC(=O)CCCCCn2c(=S)[nH]c3ccc(N4CCOCC4)cc3c2=O)c1` are -0.41% (inactive) and 4.01%.
As to `O=C(O)CSc1nnc(-c2ccc(Cl)cc2Cl)n1Cc1ccccc1`, the Potency was 5.8 µM (active) and the cell number change came out at -15.2%.
With `COc1ccccc1NC(=O)c1ccc(NC(=O)CSc2ncn[nH]2)cc1`, the “lipid storage change, negative = inhibition” value is -6.68% (inactive) and the cell number change is -3.32%.
For the compound `O=c1[nH]c(N2CCCCCC2)nc2ncn(Cc3ccccc3)c12`, the outcome was inactive and the cell number change came out at 7.21%.
On to `Cc1ccc(S(=O)(=O)NCCC(=O)NCCCSc2ccccc2)cc1`, for which the Potency was 16.4 µM (active) and the cell number change was -14.6%.
